Assay results from the supplement of paper PMC11732987, “Enantioselective OTUD7B fragment discovery through chemoproteomics screening and high-throughput optimisation” (Communications Chemistry, 2025).

Tests used:
Experiment in all cases: log2 ratio of Biotin-Ahx-Ub-VS probe labelling (fragment/DMSO); higher = less target engagement (more negative = stronger competition), active = hit call of the paper (q ≤ 0.05, log2 ratio ≤ -1)
Conditions in all cases: compound concentration: 200 uM; treatment time: 3 h
USP19 = molecular target: T1, USP19 (UniProt O94966)
T1 sequence (whole entry): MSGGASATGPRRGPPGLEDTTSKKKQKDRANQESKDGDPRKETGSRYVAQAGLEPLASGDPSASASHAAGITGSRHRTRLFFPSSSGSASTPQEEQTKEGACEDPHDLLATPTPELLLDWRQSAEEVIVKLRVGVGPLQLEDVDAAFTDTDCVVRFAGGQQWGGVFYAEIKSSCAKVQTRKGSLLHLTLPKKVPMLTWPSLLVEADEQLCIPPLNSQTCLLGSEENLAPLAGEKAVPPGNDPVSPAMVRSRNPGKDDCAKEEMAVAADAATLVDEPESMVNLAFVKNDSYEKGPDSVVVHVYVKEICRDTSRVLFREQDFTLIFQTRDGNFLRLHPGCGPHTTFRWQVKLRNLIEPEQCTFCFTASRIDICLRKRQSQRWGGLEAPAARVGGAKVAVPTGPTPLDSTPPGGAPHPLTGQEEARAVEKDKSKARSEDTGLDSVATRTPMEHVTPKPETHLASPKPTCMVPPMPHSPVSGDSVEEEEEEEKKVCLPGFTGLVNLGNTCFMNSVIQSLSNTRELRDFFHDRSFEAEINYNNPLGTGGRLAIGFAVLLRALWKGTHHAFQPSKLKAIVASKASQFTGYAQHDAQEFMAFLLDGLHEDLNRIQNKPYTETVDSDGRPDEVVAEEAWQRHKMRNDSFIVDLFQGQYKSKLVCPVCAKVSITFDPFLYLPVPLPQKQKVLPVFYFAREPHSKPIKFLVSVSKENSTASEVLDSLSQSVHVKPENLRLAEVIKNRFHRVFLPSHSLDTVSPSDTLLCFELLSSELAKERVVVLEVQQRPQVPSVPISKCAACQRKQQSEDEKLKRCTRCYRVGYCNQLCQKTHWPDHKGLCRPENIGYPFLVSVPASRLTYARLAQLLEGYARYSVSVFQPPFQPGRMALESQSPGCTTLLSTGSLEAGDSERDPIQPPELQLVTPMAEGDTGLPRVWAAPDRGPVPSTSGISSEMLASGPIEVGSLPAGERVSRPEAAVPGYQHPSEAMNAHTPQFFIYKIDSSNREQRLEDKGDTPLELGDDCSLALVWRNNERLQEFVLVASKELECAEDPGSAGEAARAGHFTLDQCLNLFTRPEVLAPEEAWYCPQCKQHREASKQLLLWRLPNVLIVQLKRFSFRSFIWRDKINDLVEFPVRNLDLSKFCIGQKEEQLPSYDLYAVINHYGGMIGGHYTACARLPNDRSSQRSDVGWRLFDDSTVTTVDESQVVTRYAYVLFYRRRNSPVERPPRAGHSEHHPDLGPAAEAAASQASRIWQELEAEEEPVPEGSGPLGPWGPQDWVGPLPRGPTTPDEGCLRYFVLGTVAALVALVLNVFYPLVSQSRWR
Method in brief: (§1)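 Average log2 ratios of fragment over vehicle were obtained by unpaired t-test from global-median-normalised Spectronaut label-free quantities. Proteins with ≥2 unique peptides were included. HEK293T lysate (495 µg per sample) was treated in triplicate with fragment at 200 µM or vehicle for 3 h, then with Biotin-Ahx-Ub-VS at 0.5 µM final for 1 h, and labelled DUBs were NeutrAvidin-enriched and run by diaPASEF LC-MS/MS.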

USP22 = molecular target: T2, USP22 (UniProt Q9UPT9)
T2 sequence (whole entry): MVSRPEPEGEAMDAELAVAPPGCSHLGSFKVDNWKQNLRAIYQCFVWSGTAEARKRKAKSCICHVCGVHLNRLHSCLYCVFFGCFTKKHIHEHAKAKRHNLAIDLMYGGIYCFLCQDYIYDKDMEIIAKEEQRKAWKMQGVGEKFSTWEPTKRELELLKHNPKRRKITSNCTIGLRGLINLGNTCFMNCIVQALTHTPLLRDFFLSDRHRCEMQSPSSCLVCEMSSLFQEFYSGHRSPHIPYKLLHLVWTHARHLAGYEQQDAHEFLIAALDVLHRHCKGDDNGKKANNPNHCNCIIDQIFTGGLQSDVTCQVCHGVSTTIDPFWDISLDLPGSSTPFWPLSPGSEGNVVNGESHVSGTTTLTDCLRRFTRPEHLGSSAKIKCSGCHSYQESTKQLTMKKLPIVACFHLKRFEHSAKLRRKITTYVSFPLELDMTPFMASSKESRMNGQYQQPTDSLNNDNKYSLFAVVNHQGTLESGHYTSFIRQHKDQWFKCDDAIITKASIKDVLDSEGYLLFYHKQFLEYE
Method in brief: as §1

USP24 = USP24 (UniProt Q9UPU5)
Method in brief: as §1

USP25 = molecular target: T3, USP25 (UniProt Q9UHP3)
T3 sequence (whole entry): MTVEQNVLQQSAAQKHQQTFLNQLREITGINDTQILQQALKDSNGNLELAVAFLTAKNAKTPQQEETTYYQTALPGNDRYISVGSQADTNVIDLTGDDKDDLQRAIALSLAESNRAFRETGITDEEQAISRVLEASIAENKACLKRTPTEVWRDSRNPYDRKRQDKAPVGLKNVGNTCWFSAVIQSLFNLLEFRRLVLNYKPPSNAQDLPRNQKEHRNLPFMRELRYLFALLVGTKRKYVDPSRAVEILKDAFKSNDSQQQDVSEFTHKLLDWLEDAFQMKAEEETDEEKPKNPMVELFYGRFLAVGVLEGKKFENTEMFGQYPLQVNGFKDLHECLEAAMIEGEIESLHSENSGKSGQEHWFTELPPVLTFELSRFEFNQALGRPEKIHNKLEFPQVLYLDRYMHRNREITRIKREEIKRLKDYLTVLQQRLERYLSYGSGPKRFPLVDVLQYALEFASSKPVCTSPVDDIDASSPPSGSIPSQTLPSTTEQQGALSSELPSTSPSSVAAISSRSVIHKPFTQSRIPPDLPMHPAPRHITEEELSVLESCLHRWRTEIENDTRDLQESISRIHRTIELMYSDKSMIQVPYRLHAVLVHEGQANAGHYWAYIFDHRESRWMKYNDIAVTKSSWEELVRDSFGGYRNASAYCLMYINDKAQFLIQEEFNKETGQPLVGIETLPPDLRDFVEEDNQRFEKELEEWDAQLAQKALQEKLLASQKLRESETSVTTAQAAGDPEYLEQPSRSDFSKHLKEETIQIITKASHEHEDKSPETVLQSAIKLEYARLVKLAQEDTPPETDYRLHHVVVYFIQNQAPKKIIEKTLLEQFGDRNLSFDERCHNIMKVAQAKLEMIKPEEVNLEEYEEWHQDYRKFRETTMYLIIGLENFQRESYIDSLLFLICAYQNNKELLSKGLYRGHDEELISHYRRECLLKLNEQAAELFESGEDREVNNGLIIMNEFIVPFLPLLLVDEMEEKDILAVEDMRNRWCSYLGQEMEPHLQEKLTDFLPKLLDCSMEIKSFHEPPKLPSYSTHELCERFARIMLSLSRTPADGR
Method in brief: as §1

USP28 = molecular target: T4, USP28 (UniProt Q96RU2)
T4 sequence (whole entry): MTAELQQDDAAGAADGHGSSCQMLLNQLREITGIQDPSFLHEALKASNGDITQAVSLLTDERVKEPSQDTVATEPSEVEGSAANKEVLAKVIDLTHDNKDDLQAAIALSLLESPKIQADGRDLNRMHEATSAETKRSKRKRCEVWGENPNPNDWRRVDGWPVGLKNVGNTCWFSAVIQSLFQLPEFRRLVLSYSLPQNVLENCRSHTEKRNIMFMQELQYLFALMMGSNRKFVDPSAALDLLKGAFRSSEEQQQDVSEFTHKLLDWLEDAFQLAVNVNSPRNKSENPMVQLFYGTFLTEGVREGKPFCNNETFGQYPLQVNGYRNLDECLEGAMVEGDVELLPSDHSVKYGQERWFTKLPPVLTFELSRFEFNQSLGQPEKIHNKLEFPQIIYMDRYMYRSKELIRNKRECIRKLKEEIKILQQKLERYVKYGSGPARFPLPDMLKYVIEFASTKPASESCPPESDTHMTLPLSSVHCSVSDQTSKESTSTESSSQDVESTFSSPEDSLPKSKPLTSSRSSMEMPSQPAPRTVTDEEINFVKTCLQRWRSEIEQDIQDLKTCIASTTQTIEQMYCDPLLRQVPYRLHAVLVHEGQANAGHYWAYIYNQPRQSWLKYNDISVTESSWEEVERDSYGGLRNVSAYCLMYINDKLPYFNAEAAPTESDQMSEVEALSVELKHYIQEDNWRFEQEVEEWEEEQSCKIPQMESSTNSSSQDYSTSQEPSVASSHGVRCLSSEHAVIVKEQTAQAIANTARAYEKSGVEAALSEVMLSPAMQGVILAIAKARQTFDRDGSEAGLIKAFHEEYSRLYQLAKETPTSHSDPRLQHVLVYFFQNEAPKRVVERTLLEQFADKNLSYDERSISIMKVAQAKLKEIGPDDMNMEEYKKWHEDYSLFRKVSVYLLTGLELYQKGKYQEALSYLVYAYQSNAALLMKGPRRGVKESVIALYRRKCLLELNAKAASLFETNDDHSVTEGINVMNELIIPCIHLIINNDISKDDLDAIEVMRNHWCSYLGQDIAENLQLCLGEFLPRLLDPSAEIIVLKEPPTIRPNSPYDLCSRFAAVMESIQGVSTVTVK
Method in brief: as §1

Measured: log2 ratio of Biotin-Ahx-Ub-VS probe labelling

Chain of USP24 (Q9UPU5 whole entry): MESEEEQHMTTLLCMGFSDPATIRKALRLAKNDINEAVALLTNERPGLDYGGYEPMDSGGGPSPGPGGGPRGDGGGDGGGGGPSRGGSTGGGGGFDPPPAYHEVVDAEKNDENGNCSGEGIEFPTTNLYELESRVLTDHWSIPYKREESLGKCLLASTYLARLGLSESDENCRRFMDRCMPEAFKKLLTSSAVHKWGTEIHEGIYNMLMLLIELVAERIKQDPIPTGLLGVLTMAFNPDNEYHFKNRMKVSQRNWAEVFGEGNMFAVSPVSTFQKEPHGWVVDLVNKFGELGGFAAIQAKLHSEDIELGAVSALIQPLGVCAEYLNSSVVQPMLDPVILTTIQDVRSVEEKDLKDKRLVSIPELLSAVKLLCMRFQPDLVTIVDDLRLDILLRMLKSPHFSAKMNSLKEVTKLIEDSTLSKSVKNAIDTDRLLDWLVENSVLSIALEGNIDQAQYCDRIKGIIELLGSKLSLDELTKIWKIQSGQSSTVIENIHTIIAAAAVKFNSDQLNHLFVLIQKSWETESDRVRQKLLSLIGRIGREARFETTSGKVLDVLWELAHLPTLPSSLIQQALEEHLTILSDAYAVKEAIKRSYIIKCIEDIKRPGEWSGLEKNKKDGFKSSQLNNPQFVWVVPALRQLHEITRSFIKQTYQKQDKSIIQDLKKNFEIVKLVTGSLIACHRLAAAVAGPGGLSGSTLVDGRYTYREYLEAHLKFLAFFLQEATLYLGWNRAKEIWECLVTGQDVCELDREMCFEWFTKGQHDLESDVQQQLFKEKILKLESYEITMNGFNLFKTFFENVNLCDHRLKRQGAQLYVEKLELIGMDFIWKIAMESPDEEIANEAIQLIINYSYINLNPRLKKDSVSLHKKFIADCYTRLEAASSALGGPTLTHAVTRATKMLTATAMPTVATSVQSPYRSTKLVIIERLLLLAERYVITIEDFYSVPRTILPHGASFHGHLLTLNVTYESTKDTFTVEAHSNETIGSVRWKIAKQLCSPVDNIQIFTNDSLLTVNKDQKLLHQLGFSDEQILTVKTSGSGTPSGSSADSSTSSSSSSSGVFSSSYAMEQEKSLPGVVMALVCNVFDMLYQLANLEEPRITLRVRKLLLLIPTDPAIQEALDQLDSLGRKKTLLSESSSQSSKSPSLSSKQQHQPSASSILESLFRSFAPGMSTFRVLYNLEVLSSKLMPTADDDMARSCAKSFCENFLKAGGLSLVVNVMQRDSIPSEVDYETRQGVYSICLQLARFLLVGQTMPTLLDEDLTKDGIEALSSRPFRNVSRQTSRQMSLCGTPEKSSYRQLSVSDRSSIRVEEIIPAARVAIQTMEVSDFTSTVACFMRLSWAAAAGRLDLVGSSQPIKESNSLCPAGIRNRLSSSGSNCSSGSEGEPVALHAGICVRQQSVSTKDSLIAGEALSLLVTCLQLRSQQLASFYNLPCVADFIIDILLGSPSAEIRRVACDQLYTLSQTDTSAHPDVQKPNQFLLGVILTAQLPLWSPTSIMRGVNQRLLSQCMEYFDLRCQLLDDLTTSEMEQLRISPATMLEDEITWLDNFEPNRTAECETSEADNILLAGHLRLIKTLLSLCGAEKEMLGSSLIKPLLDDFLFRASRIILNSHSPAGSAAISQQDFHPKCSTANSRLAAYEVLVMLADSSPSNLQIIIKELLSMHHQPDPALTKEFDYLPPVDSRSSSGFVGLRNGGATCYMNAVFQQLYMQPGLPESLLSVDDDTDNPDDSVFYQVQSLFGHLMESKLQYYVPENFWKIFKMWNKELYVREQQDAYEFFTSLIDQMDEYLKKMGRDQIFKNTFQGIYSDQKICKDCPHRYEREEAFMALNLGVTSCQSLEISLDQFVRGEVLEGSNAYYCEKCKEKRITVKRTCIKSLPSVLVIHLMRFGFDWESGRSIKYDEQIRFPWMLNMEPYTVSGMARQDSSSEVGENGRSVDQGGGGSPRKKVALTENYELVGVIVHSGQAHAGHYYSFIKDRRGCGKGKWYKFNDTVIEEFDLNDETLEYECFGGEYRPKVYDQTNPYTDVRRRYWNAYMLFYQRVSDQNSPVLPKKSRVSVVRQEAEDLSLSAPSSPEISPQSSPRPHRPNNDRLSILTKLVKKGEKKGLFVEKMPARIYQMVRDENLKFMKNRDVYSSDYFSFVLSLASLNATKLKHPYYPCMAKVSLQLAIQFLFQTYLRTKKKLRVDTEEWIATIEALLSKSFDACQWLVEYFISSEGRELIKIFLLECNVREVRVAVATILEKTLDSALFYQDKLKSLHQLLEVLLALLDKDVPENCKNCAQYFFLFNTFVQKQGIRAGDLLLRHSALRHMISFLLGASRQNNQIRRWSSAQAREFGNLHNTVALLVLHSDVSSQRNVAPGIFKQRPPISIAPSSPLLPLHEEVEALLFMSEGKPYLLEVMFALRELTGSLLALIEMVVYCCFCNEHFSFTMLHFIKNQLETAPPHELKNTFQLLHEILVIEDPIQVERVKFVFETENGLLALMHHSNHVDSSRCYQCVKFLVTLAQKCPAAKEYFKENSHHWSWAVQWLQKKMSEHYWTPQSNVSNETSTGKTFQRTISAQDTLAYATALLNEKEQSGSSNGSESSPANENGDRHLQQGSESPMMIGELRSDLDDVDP

CC(NC(=O)CCl)c1cc2n(n1)CCCC2.Cl (stereo not given)
inactive: USP19 -0.153 | USP22 0.0191 | USP24 -0.262 | USP25 -0.378 | USP28 -0.582
